Records with an inconclusive call do not appear. Calls of active or inactive are those of the source. Unless noted, the call rests on the fitted dose curve; in most records, active means well fitted curve in the direction sought with a large enough effect in the repeat runs; inconclusive means weak or mixed curves; inactive means no such curve, though single readings can be large; an effect the other way counts as inactive or inconclusive.
How the values were obtained:
[1] = qHTS assay to identify small molecule agonists of the NFkB signaling pathway (AID 1159509; active means well fitted curve in the direction sought with a large enough effect in the signal ratio in the repeat runs, not every such curve was filed as active; the % refers to the signal ratio; further: series mostly up to about 61 µM; on the % scale 0 is the no-effect control and ±100 the full control effect)
Method in brief: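 Readout: FRET fluorescence, 405 nm excitation, 460/530 nm emission; beta-lactamase expression disrupts FRET. Cells: ME-180 stably carrying NF-kB-driven bla reporter. Compound exposure 5 hr, 37 C, 5% CO2.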

[2] = qHTS assay to identify small molecule agonists of the endoplasmic reticulum stress response signaling pathway (AID 1159516; active means well fitted activation curve with a large enough effect in the signal ratio in the repeat runs, not every such curve was filed as active; the % refers to the signal ratio; further: on the % scale 0 is the no-effect control and ±100 the full control effect)
Method in brief: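 For this screen, HeLa cells stably carrying beta-lactamase under the ER stress response element received test compounds, positive controls or DMSO for 5 hr at 37 C; B/G FRET substrate was then added and dual-wavelength emission recorded.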

[3] = qHTS assay to identify small molecule agonists of the endoplasmic reticulum stress response signaling pathway - cell viability counter screen (AID 1159517; calls by dose curve; further: series mostly up to about 61 µM; on the % scale 0 is the no-effect control and ±100 the full control effect; nearly all actives have a fitted effect of over 50% in size)
Method in brief: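 Steps: seed 1,500 ESRE-bla HeLa cells per well; incubate overnight at 37 C, 5% CO2; add compounds in DMSO for 5 hr; run FRET substrate 2 hr RT; add CellTiter-Glo, wait 30 min, read luminescence.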

[4] = qHTS assay to identify small molecule antagonists of the retinoid-related orphan receptor gamma (ROR-gamma) signaling pathway - cell viability counter screen (AID 1159520); further: on the % scale 0 is the no-effect control and ±100 the full control effect; nearly all actives have a fitted effect of over 50% in size
Method in brief: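 Tet-on ROR gamma CHO cells were given compounds for 2 hr, then doxycycline hyclate at 1 uM final, and incubated 16 hr at 37 C. Viability was measured as ATP content by CellTiter-Glo luminescence.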

[5] = molecular target: Nuclear receptor ROR-gamma (Homo sapiens) (UniProt P51449); test: qHTS assay to identify small molecule antagonists of the retinoid-related orphan receptor gamma (ROR-gamma) signaling pathway (AID 1159521;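 further: CHO cells with doxycycline inducible ROR-gamma driving an RORE luciferase reporter; top concentration of the series differs between compounds; on the % scale 0 is the no-effect control and ±100 the full control effect; nearly all actives have a fitted effect of over 50% in size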)
Method in brief: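 Readout: ONE-Glo luciferase luminescence, 30 min at room temperature. System: Tet-on RORγ CHO, RORE-LUC. Sequence: compound 2 h, doxycycline 1 uM final, 16 h at 37 C.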

[6] = qHTS assay to identify small molecule agonists of the AP-1 signaling pathway - cell viability counter screen (AID 1159525; calls by dose curve; further: nearly all actives have a fitted effect of over 55% in size)
Method in brief: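 Same-well cytotoxicity counter screen of the Tox21 10K library in ME-180 cells. The readout is ATP-dependent luminescence after 5 h compound treatment. Data are normalised to DMSO and tetra n-octyl ammonium bromide controls.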

[7] = qHTS assay to identify small molecule agonists of the RXR signaling pathway - cell viability counter screen (AID 1159529); further: series mostly up to about 77 µM; on the % scale 0 is the no-effect control and ±100 the full control effect; nearly all actives have a fitted effect of over 50% in size
Method in brief: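 Tox21 10K compounds were tested for cytotoxicity against GeneBLAzer RXR-alpha HEK 293T cells grown in 2% charcoal-stripped FBS. Exposure lasted 16 hr at 37 C, 5% CO2; viability read by CellTiter-Glo luminescence.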

[8] = qHTS assay to identify small molecule antagonists of the retinoid acid receptor (RAR) signaling pathway - cell viability counter screen (AID 1159551); further: on the % scale 0 is the no-effect control and ±100 the full control effect; nearly all actives have a fitted effect of over 35% in size
Method in brief: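 Measured by luminescent ATP detection, viability reflects C3RL4 cells treated 6 h at 37 C with test chemicals in the presence of 1 uM (final) retinol.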

[9] = qHTS assay to identify small molecule antagonists of the vitamin D receptor (VDR) signaling pathway - cell viability counter screen (AID 743225)
Method in brief: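 Cytotoxicity toward the VDR-bla HEK 293T line was scored by ATP-based CellTiter-Glo luminescence, read in the wells already used for the beta-lactamase readout after 16 h compound treatment under 3 nM 1-alpha,25-dihydroxyvitamin D3 stimulation.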

[10] = qHTS assay to identify small molecule antagonists of the retinoic acid receptor (RAR) signaling pathway (AID 1159552)
Method in brief: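 Overnight-plated C3RL4 reporter cells get compound, then retinol to 1 uM final; plates sit 6 hr at 37 C, 5% CO2. A luciferase reagent is added and light output recorded after 30 min at room temperature.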

[11] = qHTS assay to identify small molecule agonists of the retinoic acid receptor (RAR) signaling pathway (AID 1159553); further: on the % scale 0 is the no-effect control and ±100 the full control effect
Method in brief: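 6 hr compound exposure (DMSO vehicle) of overnight-plated C3RL4 RARE-luc cells at 37 C; luminescence quantified after 30 min RT with luciferase reagent.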

[12] = qHTS assay to identify small molecule agonists of the AP-1 signaling pathway (AID 1159526; calls by dose curve; further: on the % scale 0 is the no-effect control and ±100 the full control effect)
[13] = molecular target: Retinoic acid receptor RXR-alpha (Homo sapiens) (UniProt P19793); test: qHTS assay to identify small molecule agonists of the RXR signaling pathway (AID 1159527; calls by dose curve; further: on the % scale 0 is the no-effect control and ±100 the full control effect; nearly all actives have a fitted effect of over 35% in size)
Method in brief: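 Reporter activation is measured as beta-lactamase activity via FRET substrate cleavage (emission 460/530 nm) in HEK 293T cells expressing an RXR-alpha-driven bla construct, following 16 hr compound exposure at 37 C.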

[14] = qHTS assay to identify small molecule antagonists of the estrogen related receptor (ERR) signaling pathway from Tox21 library - cell viability counter screen (AID 1224834); further: on the % scale 0 is the no-effect control and ±100 the full control effect; nearly all actives have a fitted effect of over 30% in size
Method in brief: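 Seeded ERR cells were rested 6 h at 37 C/5% CO2 before compounds, positive and negative controls or DMSO were added. Incubation continued for 17.5 h, and viability was then quantified by CellTiter-Fluor fluorescence.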

Retinoic acid receptor RXR-alpha (Homo sapiens), sequence (P19793 whole entry, looked up): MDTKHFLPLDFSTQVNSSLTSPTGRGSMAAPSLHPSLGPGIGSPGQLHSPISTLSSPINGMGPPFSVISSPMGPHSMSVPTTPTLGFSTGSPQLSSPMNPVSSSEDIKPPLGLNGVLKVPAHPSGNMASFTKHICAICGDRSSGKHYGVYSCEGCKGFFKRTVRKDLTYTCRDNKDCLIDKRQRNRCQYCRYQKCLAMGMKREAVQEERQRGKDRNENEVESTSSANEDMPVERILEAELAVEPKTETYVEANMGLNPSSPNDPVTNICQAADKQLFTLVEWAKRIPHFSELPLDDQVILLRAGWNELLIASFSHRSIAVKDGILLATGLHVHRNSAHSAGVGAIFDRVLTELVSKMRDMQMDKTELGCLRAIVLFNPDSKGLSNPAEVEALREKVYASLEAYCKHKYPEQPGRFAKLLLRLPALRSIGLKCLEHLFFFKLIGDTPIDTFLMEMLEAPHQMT

C=CC(C)(O)CC/C=C(\C)CCC=C(C)C (centres undefined)
inactive: outcome [1] | outcome [2] | outcome [3] | Potency [4] | Potency [5] | outcome [6] | Potency [7] | outcome [8]

CC(C)C1=CC2=CC[C@@H]3[C@](C)(CCC[C@@]3(C)C(=O)O)[C@H]2CC1
inactive: Potency [9] | outcome [1] | outcome [2] | outcome [3] | Potency [4] | Potency [5] | outcome [6] | outcome [8] | Potency [10] | Potency [11]

CCC(=O)O[C@]1(C(=O)SCF)[C@H](C)C[C@H]2[C@@H]3C[C@H](F)C4=CC(=O)C=C[C@]4(C)[C@@]3(F)[C@@H](O)C[C@@]21C
inactive: Potency [9] | outcome [1] | outcome [2] | outcome [3] | Potency [4] | Potency [5] | outcome [6] | Potency [7] | outcome [8]

OCc1ccccc1O
inactive: Potency [9] | outcome [1] | outcome [2] | outcome [3] | Potency [4] | outcome [6] | Potency [12] | Potency [13] | outcome [8] | Potency [10] | Potency [11] | Potency [14]

CCCOCCC
inactive: outcome [1] | outcome [2] | outcome [3] | Potency [4] | outcome [6] | Potency [12] | Potency [13] | Potency [7] | outcome [8] | Potency [10] | Potency [11]

CCc1cc2cc(OC)c(OC)cc2c(Cc2ccccc2)n1
inactive: Potency [9] | outcome [1] | outcome [2] | outcome [3] | Potency [4] | Potency [5] | outcome [6] | Potency [11]

C1CSCCS1
inactive: outcome [1] | outcome [2] | outcome [3] | Potency [4] | outcome [6] | Potency [12] | Potency [13] | Potency [7] | outcome [8] | Potency [10] | Potency [11] | Potency [14]

CC1=C(O)C(=O)OC1C (centres undefined)
inactive: outcome [1] | outcome [2] | outcome [3] | Potency [4] | outcome [6] | Potency [12] | Potency [13] | Potency [7] | outcome [8] | Potency [10] | Potency [11]

CCOc1ccc(NS(=O)(=O)c2ccc(N)cc2)nn1
inactive: Potency [9] | outcome [1] | outcome [2] | outcome [3] | Potency [4] | outcome [6] | Potency [12] | Potency [13] | outcome [8] | Potency [10] | Potency [11] | Potency [14]

C[C@@H]1CN(c2c(F)c(F)c3c(=O)c(C(=O)O)cn(C4CC4)c3c2F)C[C@H](C)N1
inactive: Potency [9] | outcome [1] | outcome [2] | outcome [3] | activity, negative = cytotoxicity [4] 3.95% [at 19 µM] | viability change, negative = cytotoxic [6] 7.6% [at 15.8 µM] | activation [12] -3.66% [at 15.8 µM] | activation [13] 6.08% [at 15.8 µM] | activity change, negative = cytotoxicity [8] 3.44% [at 19 µM] | activity, negative = inhibition [10] 16.3% [at 19 µM] | Potency [11]
